Test results as given in PubChem BioAssay AID1835 (Johns Hopkins Ion Channel Center, 2009).
Screen size: about 2,400 compounds; about 750 (31%) were called active.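 Rule for the calls: active = median signal gain over dofetilide-blocked control wells reaching their mean plus 3 SD, so readout 1 at least 0; inactive = the rest.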 Some of the results follow.

Target: Voltage-gated inwardly rectifying potassium channel KCNH2 (Homo sapiens) (UniProt Q12809)
Experiment: modulators restoring hERG flux under dofetilide – cell-based, thallium flux, duplicate retest, dofetilide IC70, confirmation (AID 1835)
Conditions: hERG cell line, FluxOR thallium flux, dofetilide-blocked; at 10 µM; active compounds read high

Sequence of Voltage-gated inwardly rectifying potassium channel KCNH2 (Homo sapiens) (Q12809 whole entry, looked up): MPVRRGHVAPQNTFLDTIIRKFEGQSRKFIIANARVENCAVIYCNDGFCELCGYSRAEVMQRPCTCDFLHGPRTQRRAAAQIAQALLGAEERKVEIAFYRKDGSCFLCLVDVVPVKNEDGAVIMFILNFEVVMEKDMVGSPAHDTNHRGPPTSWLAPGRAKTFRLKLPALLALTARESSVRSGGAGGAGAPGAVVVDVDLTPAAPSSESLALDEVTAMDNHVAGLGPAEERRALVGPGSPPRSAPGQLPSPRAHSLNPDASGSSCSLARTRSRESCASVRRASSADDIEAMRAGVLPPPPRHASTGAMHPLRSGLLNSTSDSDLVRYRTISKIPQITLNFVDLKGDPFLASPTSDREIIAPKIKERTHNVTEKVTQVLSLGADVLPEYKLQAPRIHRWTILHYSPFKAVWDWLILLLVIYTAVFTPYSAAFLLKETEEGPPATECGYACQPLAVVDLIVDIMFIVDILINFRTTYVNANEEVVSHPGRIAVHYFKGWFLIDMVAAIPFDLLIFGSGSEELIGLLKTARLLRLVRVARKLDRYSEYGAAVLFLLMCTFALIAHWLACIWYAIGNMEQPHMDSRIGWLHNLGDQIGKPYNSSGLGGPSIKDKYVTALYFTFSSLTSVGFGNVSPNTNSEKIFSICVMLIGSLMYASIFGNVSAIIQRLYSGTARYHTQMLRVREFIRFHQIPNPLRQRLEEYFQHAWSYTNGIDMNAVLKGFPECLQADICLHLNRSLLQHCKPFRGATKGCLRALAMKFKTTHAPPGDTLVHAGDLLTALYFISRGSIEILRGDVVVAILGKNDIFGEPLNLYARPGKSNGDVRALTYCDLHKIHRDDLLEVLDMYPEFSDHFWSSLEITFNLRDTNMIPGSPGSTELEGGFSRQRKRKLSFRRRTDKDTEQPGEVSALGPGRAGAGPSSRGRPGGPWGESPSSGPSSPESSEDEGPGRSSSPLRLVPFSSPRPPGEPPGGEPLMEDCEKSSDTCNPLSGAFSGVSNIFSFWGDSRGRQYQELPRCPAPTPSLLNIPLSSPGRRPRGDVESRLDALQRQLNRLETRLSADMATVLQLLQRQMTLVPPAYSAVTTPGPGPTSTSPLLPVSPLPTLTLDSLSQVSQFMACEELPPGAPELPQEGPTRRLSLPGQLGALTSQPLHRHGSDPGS

Row | SMILES | activity increase over dofetilide control, less the hit threshold
1 | COc1ccc(C(=O)CC(=O)C(=O)Nc2ccc(C)c(C)c2)cc1 | -3% (inactive)
2 | Nc1ccc2nc(-c3cccs3)[nH]c2c1 | -10% (inactive)
3 | NC(=O)c1cccnc1Nc1cccc([N+](=O)[O-])c1 | 10% (active)
4 | Cc1nnc2ccc(-c3cccc(NC(=O)c4ccc(Cl)nc4)c3)nn12 | -12% (inactive)
5 | Cc1ccc(C)c2sc(NC(=O)c3nc4ccccc4s3)nc12 | 35% (active)
6 | CCc1nccn1S(=O)(=O)c1ccc2ccc(C)cc2c1 | -15% (inactive)
7 | O=C1c2ccccc2C(=O)N1Cc1cc(-c2ccccc2Cl)no1 | -7% (inactive)
8 | N#Cc1ccc(-c2nc3cc(Cl)ccc3c(=O)n2O)cc1 | -4% (inactive)
9 | O=C(Nc1ccccc1C(=O)O)c1cccc(NC(=O)c2ccccc2Br)c1 | -5% (inactive)
10 | C=Cc1ccc(Cn2c(=O)n(CCCOC)c(=O)c3sccc32)cc1 | -14% (inactive)
11 | Cc1ccc(C)c(OCc2cc(C(=O)N3CCNC(=O)C3)no2)c1 | -7% (inactive)
12 | CC(C)Oc1cccc(C(=O)N2CCCC2)c1 | -4% (inactive)
13 | CCOC(=O)C(C)Sc1nc2c(c(-c3cccs3)c1C#N)CCC2 (stereo not drawn) | 1% (active)
14 | O=C(N/N=C/c1ccc(Sc2ccccn2)o1)c1cc2ccccc2cc1O | 7% (active)
15 | Fc1cccc2sc(Nc3nc4c(F)cccc4s3)nc12 | 22% (active)
16 | O=c1c(O)c(-c2ccc3c(c2)OCO3)oc2ccccc12 | 6% (active)
17 | CCc1ccc(NC(=O)C(=O)NNC(=O)c2cccs2)cc1 | 61% (active)

Row | SMILES | activity increase over dofetilide control, less the hit threshold
18 | COC(=O)c1sccc1NC(=S)NCc1ccc(Cl)cc1 | 19% (active)
19 | Nc1ncnc(NC2CCS(=O)(=O)C2)c1[N+](=O)[O-] (stereo not drawn) | -12% (inactive)
20 | Cc1nnc(C)n1/N=C/c1cc(Br)cc(Br)c1O | 15% (active)
21 | Cn1cc([N+](=O)[O-])c(C(=O)N/N=C\c2c[nH]c3ccccc23)n1 | -7% (inactive)
22 | COC(=O)c1c(N2C(=O)CC(Sc3ncccc3C(=O)O)C2=O)sc(C)c1C (stereo not drawn) | -14% (inactive)
23 | CC(C)(C)C1(O)CC(C(F)(F)F)=NN1C(=O)Cc1ccc([N+](=O)[O-])cc1 (stereo not drawn) | -19% (inactive)
24 | C/C(=N\Nc1nc2ccccc2s1)c1ccc(Br)s1 | -11% (inactive)
25 | COc1ccc(-c2ccc(/C=N/NC(=O)c3cccnc3)o2)c([N+](=O)[O-])c1 | 1% (active)
26 | O=C(CSc1nc2cc(Cl)ccc2s1)c1cc2ccccc2o1 | 2% (active)
27 | Cn1c(/N=C/c2c(O)ccc3ccccc23)nc2ccccc21 | -32% (inactive)
28 | CCOC(=O)Cc1csc(NC(=S)NC(=O)c2ccc(Cl)cc2)n1 | 11% (active)
29 | COc1ccc(-c2oc3ccccc3c(=O)c2OC(C)=O)cc1 | 7% (active)
30 | CCCCOC(=O)c1ccc(NC(=S)NC(=O)c2c(Br)c(C)nn2C)cc1 | 38% (active)
31 | Cc1cc(C)nc(NS(=O)(=O)c2ccc(NC(=O)Cc3ccccc3)cc2)n1 | -5% (inactive)
32 | N#Cc1c(-c2ccc(Cl)cc2)cc(-c2cccs2)nc1SCC(=O)O | -22% (inactive)
33 | Cc1cc(C)c(S(=O)(=O)Nc2cccc(-n3cnnn3)c2)c(C)c1 | -14% (inactive)
